Measured values as given in PubChem BioAssay AID1159580 (chemical genetic matrix, 2015).
Out of some 5,500 compounds screened, about 2,000 (36%) were called active. Inconclusive results (about 18%) are left out. Cut-off read from the data, not from the text of the source: active = normalized growth mostly below about 0.91 (no sharp cut-off); inconclusive = no clear call, values can overlap the other calls; inactive = mostly above about 0.92. Some of the results follow.

Test: chemical genetic growth profiling, strain panel (AID 1159580);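 note: tested at 20 µM; growth read once vehicle control cultures reached saturation at 30 °C; 1 = growth at the plate median or of vehicle wells; lower values mean less growth of the strain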
Details: S. cerevisiae deletion strains, growth OD

Measured: normalized growth

C#CCn1c(=O)c2c(ncn2C)n(C)c1=O
inactive: locus YAL013W, strain DEP1, stronger effect = lower value 0.982 | locus YAL040C, strain CLN3, stronger effect = lower value 1.01 | locus YCL061C, strain MRC1 (second series), stronger effect = lower value 1.01 | locus YDR150W, strain NUM1, stronger effect = lower value 0.999 | locus YDR363W, strain ESC2, stronger effect = lower value 0.989 | locus YER002W, strain NOP16, stronger effect = lower value 0.997 | locus YGR078C, strain PAC10, stronger effect = lower value 1.01 | locus YGR229C, strain SMI1, stronger effect = lower value 1.03 | locus YJR075W, strain HOC1, stronger effect = lower value 0.994 | locus YMR263W, strain SAP30, stronger effect = lower value 0.995 | locus YMR307W, strain GAS1, stronger effect = lower value 1.01 | locus YNL175C, strain NOP13, stronger effect = lower value 0.998 | locus YNL197C, strain WHI3, stronger effect = lower value 0.977 | locus YNL224C, strain SQS1, stronger effect = lower value 1.01 | locus YNL322C, strain KRE1, stronger effect = lower value 0.987 | locus YOR083W, strain WHI5 (second series), stronger effect = lower value 0.965 | locus YPL241C, strain CIN2, stronger effect = lower value 1
